# Test results published in PubChem BioAssay (NCATS).
# Records with an inconclusive call do not appear. Entries that show only a call come without a potency. The source made the active and inactive calls. Unless noted, the call rests on the fitted dose curve; in most records, active means well fitted curve in the direction sought with a large enough effect; inconclusive means small, poorly fitted or top-dose-only effect, or another doubt; inactive means no such curve, though single readings can be large; an effect the other way counts as inactive or inconclusive.
# Legend:
# [1] = molecular target: Cytochrome P450 3A4 (Homo sapiens) (UniProt P08684); test: qHTS Assay for Inhibitors and Substrates of Cytochrome P450 3A4 (AID 884); conditions: recombinant CYP3A4, Luciferin-PPXE luminescence; series mostly up to 57.1 µM; further: nearly all actives have a fitted effect of over 50% in size; further: potency means the concentration at half of the fitted maximal effect
# Chain of Cytochrome P450 3A4 (Homo sapiens) (P08684 whole entry, looked up): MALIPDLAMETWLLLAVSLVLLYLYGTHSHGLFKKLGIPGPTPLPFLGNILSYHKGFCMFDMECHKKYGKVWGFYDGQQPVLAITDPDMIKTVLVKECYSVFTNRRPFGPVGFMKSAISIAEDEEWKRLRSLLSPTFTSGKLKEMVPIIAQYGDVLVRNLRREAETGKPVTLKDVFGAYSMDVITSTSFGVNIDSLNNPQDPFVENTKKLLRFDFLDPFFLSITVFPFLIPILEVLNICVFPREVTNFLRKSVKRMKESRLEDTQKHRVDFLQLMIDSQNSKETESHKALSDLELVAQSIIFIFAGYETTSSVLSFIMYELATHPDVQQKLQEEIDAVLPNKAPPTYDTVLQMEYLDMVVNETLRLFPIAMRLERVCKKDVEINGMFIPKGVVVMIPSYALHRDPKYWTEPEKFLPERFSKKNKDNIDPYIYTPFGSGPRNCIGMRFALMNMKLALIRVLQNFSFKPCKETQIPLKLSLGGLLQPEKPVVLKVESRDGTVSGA
# Outline: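 Luminescent readout of luciferin produced by CYP3A4 (20 nM) dealkylation of Luciferin-PPXE, 25 uM (its KM). NADPH-driven reaction ran 60 min at RT after 10 min compound preincubation; data scaled to 57 uM ketoconazole as 100% inhibition.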
# [2] = Confirmation and Secondary Assay for Modulators of Hemoglobin Beta Chain Splicing at IVS2 654 locus (AID 910); conditions: HeLa EGFP-654 splicing reporter, GFP fluorescence, 48 h; series mostly up to 46.1 µM;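 further: HeLa cells stably carrying EGFP split by mutant beta-globin IVS2-654 intron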
# Outline: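 HeLa cells stably expressing EGFP interrupted by β-globin IVS2-654 intron, seeded overnight in Opti-MEM/2% FCS, then treated 2 days at 37 °C. Restored splicing read as total peak GFP intensity per well by laser scanning cytometry (488 nm excitation, 500–520 nm emission); 500 nM antisense PNA as control.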
# [3] = Cellular Toxicity (caspase-3) NIH 3T3 (AID 666); conditions: NIH 3T3 caspase-3 activation, apoptosis/toxicity, 0% DMSO, 100% is 100 µM tamoxifen; series mostly up to 92.2 µM
# Outline: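 Cells were plated at 1000 per well and incubated 5 hr at 37°C, then compound was added for 16 hr. Caspase-Glo 3/7 reagent followed for 20 min at room temperature before luminescence was read.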
# [4] = Cellular Toxicity (caspase-3) Renal Proximal Tubule (AID 667); conditions: renal proximal tubule cells, primary cells freshly taken from rat, solvent-only wells 0%, staurosporine 100%; series mostly up to 91.7 µM;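 further: cells exposed to compound for 16 hours at 37 °C before detection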
# Outline: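 Luminescent caspase 3/7 signal from peptide-aminoluciferin cleavage measures apoptosis in freshly isolated rat kidney proximal tubule cells after 16 h compound exposure. Concentration-response data are normalized to DMSO and 10 uM staurosporine, and AC50 values come from Hill equation fits.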
# [5] = molecular target: Cytochrome P450 2C9 (Homo sapiens) (UniProt P11712); test: qHTS Assay for Inhibitors and Substrates of Cytochrome P450 2C9 (AID 883); conditions: recombinant CYP2C9, luciferin-H luminescence, 60 min; series mostly up to 25.6 µM; further: nearly all actives have a fitted effect of over 60% in size; further: potency means the concentration at half of the fitted maximal effect
# Chain of Cytochrome P450 2C9 (Homo sapiens) (P11712 whole entry, looked up): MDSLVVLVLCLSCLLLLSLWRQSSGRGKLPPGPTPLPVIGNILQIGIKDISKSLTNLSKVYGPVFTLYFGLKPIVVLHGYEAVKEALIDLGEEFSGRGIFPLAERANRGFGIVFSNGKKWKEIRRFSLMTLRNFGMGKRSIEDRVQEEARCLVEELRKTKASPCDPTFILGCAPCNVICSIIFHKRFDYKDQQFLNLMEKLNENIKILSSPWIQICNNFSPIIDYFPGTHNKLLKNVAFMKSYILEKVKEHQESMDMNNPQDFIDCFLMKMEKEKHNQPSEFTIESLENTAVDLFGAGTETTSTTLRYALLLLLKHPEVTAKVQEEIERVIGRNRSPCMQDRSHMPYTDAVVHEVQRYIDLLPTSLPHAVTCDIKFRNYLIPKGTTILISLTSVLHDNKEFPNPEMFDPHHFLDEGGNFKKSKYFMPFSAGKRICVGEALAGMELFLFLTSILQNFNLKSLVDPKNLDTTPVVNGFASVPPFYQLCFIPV
# Protocol: NIH Molecular Libraries Screening Centers Network [MLSCN] NIH Chemical Genomics Center [NCGC] MLSCN Grant: None NCGC Assay Overview: The P450 gene superfamily is involved in the metabolism and clearance of xenobiotics. This assay used human CYP2C9 to measure the hydroxylation of deoxyluciferin (Luciferin-H; P450 Glo-Buffer) to luciferin. The luciferin is then measured by luminescence after the addition of a luciferase detection reagent. Luciferin-H concentration in the assay was equal to its Michaelis constant KM for CYP2C9. Inhibitors and some substrates limit the production of luciferin, and decrease measured luminescence.
# NCGC Assay Protocol Summary: Two uL of enzyme and substrate mix (final concentrations: 10nM CYP2C9, 100uM Luciferin-H, 25mM KPO4) were dispensed into a white, solid bottom 1536-well microtiter plate. 23nL of compound was transferred by a pin tool. The plate was incubated at 37C for 10 min. Two uL of an NADPH regeneration solution (Promega supplied reagent) was dispensed and the reaction was allowed to continue for 60 min at 37C. Then the reaction was stopped by reconstituted P450 Glo-Buffer. After another 20 min of incubation the plate was read on the ViewLux (Perkin Elmer) at 60 sec exposure and 2x2 binning. This protocol was carried out with Promega-Glo reagents and further information can be found at http://www.promega.com/tbs/tb325/tb325.pdf. Data were normalized to the to AC100 inhibition (57uM sulphaphenazole). Keywords: P450, CYP2C9, Luciferase, MLSMR, MLSCN, NIH Roadmap, qHTS, NCGC
# [6] = molecular target: Guanine nucleotide-binding protein G(i) subunit alpha-1 (Homo sapiens) (UniProt P63096); test: qHTS Assay for Inhibitors of RGS12 GoLoco Motif Activity (Green Fluorophore) (AID 879); conditions: Galphai1/FITC-RGS12 GoLoco peptide, fluorescence polarization; series mostly up to 57.1 µM;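 further: negative values mean loss of peptide binding seen as reduced polarization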
# Chain of Guanine nucleotide-binding protein G(i) subunit alpha-1 (Homo sapiens) (P63096 whole entry, looked up): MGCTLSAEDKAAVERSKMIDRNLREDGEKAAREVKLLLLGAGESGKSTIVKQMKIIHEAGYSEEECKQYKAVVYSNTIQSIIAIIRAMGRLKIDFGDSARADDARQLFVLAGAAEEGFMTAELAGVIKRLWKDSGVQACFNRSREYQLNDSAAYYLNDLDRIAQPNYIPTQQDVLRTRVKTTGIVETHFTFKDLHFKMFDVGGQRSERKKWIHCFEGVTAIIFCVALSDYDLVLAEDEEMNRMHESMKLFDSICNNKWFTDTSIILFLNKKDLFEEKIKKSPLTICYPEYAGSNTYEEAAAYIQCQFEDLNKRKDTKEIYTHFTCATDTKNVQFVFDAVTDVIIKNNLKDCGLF
# Outline: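 A drop in FITC polarization marked displacement of the FITC-tagged RGS12 GoLoco peptide (10 nM) from Gαi1 (50 nM). Compounds were incubated 10 min at room temperature in Tris pH 7.5 buffer containing 150 mM NaCl, 0.1 mM GDP and 0.05% NP40; unlabeled peptide titration served as control.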
# [7] = molecular target: Cytochrome P450 3A4 (Homo sapiens) (UniProt P08684); test: qHTS Assay for Activators of Cytochrome P450 3A4 (AID 885); conditions: recombinant CYP3A4, Luciferin-PPXE luminescence, 60 min; series mostly up to 57.1 µM; further: nearly all actives have a fitted effect of over 65% in size
# Outline: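 Luminescent readout of luciferin formed from 25 uM Luciferin-PPXE (KM level) by 20 nM CYP3A4 in 200 mM KPO4, with 60 min NADPH-driven reaction at room temperature after 10 min compound exposure. Ketoconazole (57 uM) defined 100% inhibition.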
# [8] = molecular target: Cytochrome P450 2C19 (Homo sapiens) (UniProt P33261); test: qHTS Assay for Inhibitors and Substrates of Cytochrome P450 2C19 (AID 899); conditions: recombinant CYP2C19, luciferin-H EGE luminescence; further: potency means the concentration at half of the fitted maximal effect; nearly all actives have a fitted effect of over 60% in size
# Chain of Cytochrome P450 2C19 (Homo sapiens) (P33261 whole entry, looked up): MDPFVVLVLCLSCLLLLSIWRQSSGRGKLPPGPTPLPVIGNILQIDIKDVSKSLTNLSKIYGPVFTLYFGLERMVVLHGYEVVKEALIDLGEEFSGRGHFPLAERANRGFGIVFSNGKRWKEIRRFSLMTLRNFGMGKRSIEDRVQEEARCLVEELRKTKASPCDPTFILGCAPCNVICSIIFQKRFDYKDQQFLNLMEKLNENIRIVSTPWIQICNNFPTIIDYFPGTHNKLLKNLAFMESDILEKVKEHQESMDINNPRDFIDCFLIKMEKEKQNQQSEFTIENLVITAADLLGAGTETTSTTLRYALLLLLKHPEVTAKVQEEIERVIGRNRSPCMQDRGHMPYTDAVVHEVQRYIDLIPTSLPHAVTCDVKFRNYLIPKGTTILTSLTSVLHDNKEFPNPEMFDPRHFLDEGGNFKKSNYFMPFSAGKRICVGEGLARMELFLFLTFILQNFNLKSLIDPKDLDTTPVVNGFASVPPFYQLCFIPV
# Outline: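 Signal comes from luciferase acting on luciferin released by CYP2C19-mediated hydroxylation of Luciferin-H EGE, 10uM (KM). Assay mix: 5nM enzyme, 50mM KPO4; 60 min at 37C with NADPH regeneration. Data normalized against 57uM ketoconazole.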
# [9] = molecular target: Cytochrome P450 2D6 (Homo sapiens) (UniProt P10635); test: qHTS Assay for Inhibitors and Substrates of Cytochrome P450 2D6 (AID 891); conditions: recombinant CYP2D6, luciferin-ME EGE luminescence; further: potency means the concentration at half of the fitted maximal effect; nearly all actives have a fitted effect of over 60% in size
# Chain of Cytochrome P450 2D6 (Homo sapiens) (P10635 whole entry, looked up): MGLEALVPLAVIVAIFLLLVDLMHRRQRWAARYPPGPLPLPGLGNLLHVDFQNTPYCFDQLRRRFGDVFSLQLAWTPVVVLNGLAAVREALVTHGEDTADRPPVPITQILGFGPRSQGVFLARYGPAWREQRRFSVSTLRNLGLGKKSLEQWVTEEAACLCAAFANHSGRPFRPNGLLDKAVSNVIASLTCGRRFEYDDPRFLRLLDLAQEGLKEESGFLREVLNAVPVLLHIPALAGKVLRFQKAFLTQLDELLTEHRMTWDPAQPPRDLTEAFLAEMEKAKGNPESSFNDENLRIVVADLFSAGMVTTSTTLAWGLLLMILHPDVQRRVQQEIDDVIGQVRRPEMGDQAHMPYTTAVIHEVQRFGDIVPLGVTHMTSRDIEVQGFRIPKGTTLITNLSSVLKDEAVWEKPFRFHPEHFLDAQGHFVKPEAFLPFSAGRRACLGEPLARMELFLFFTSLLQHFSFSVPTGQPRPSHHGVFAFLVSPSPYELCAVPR
# Outline: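 Luminescent read-out of luciferin formed by 5 nM human CYP2D6 demethylating 30 uM Luciferin-ME EGE (Km level) over 60 min at room temperature after NADPH regeneration addition. Data normalized to full inhibition by 1.43 uM quinidine.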
# [10] = qHTS Assay for Identification of Small Molecule Antagonists for NFkB Signaling Pathway (AID 895; active means well fitted inhibition curve with a large enough effect in the signal ratio, with a control signal flat, not every such curve was filed as active; the % refers to the signal ratio); conditions: NFkB beta-lactamase reporter cells, FRET ratio 460/530, stimulated with 10 pM TNF alpha; series mostly up to 38.3 µM
# Outline: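 ME-180 NFkB-bla cells (beta-lactamase under NFkB response element), plated overnight, treated with compound then 10 pM TNF alpha (about EC50) for 5 hrs at 37 C. LiveBLAzer FRET read at 460/530 nm emission, 405 nm excitation.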
smiles,measurement,setting,value
COP(=O)(OC)OC(c1ccc(Cl)cc1)P(=O)(OC)OC (stereo unspecified),Potency,[1],inactive
CC(=O)NO,Potency,[1],inactive
same,outcome,[2],inactive
COc1ccc(C(Cl)=C(c2ccc(OC)cc2)c2ccc(OC)cc2)cc1,outcome,[3],inactive
same,outcome,[4],inactive
same,Potency,[1],inactive
same,outcome,[2],inactive
OC[C@H]1O[C@@H]2O[C@H]3[C@H](O)[C@@H](O)[C@@H](O[C@H]4[C@H](O)[C@@H](O)[C@@H](O[C@H]5[C@H](O)[C@@H](O)[C@@H](O[C@H]6[C@H](O)[C@@H](O)[C@@H](O[C@H]7[C@H](O)[C@@H](O)[C@@H](O[C@H]8[C@H](O)[C@@H](O)[C@@H](O[C@H]1[C@H](O)[C@H]2O)O[C@@H]8CO)O[C@@H]7CO)O[C@@H]6CO)O[C@@H]5CO)O[C@@H]4CO)O[C@@H]3CO,outcome,[3],inactive
same,outcome,[4],inactive
same,Potency,[1],inactive
COc1ccccc1N1CCN(CCCCNC(=O)c2ccc(-c3ccc(C(C)=O)cc3)cc2)CC1,Potency,[5],inactive
Cc1ncc(CO)c(C=O)c1O,Potency,[1],inactive
CN(C)CCC[C@@]1(c2ccc(F)cc2)OCc2cc(C#N)ccc21,outcome,[6],inactive
same,Potency,[5],3.16 µM (active)
same,Potency,[1],inactive
same,outcome,[7],inactive
same,Potency,[8],3.16 µM (active)
same,outcome,[2],inactive
CCCCCN=C(N)N/N=C/c1c[nH]c2ccc(OC)cc12,Potency,[1],inactive
same,outcome,[2],inactive
CC(C)(C)NC[C@H](O)COc1nsnc1N1CCOCC1,outcome,[6],inactive
COc1cc(N)c(Cl)cc1C(=O)NC1CCN(Cc2ccccc2)CC1,Potency,[5],inactive
same,Potency,[1],12.6 µM (active)
same,outcome,[7],inactive
same,Potency,[9],0.0126 µM (active)
same,outcome,[2],inactive
CCCCC(CC)COC(=O)c1ccc(N(C)C)cc1 (stereo unspecified),outcome,[3],inactive
same,outcome,[4],inactive
CC(C(=O)O)c1cccc(Oc2ccccc2)c1 (stereo unspecified),Potency,[1],inactive
same,outcome,[2],inactive
NS(=O)(=O)Cc1noc2ccccc12,outcome,[6],inactive
same,outcome,[7],inactive
CCOc1ccc(NC(C)=O)cc1,outcome,[3],inactive
same,outcome,[4],inactive
same,outcome,[2],inactive
CN=C(N)NCCC[C@H](N)C(=O)O,outcome,[6],inactive
same,outcome,[10],inactive
CN1CCC[C@@H]1CCO[C@](C)(c1ccccc1)c1ccc(Cl)cc1,outcome,[6],inactive
same,outcome,[7],inactive
COc1cc(C(=O)NCc2ccc(OCCN(C)C)cc2)cc(OC)c1OC,outcome,[5],inactive
same,outcome,[2],inactive
O=C1C(O)=C(O)C(=O)C(O)=C1O,Potency,[1],inactive
same,outcome,[2],inactive
NCCNc1cccc2ccccc12,outcome,[3],inactive
same,outcome,[4],inactive
same,Potency,[1],inactive
O=c1[nH]c(=O)n([C@H]2C[C@H](O)[C@@H](CO)O2)cc1F,Potency,[1],inactive
CNCCc1ccccn1,Potency,[1],inactive
same,outcome,[2],inactive
Oc1c(Cl)cc(Cl)c(Cl)c1Cc1c(O)c(Cl)cc(Cl)c1Cl,outcome,[3],inactive
same,outcome,[4],inactive
same,outcome,[2],inactive
Oc1ccc(Cl)cc1Cc1cc(Cl)ccc1O,outcome,[3],inactive
same,outcome,[4],inactive
same,outcome,[2],inactive
C/C=C/c1ccc(O)c(OC)c1,outcome,[3],inactive
same,outcome,[4],inactive
same,Potency,[1],inactive
CCOc1ccccc1C(N)=O,outcome,[3],inactive
same,outcome,[4],inactive
same,Potency,[1],inactive
C=C[C@H]1CN2CC[C@H]1C[C@@H]2[C@@H](O)c1ccnc2ccc(OC)cc12,outcome,[3],inactive
same,outcome,[4],inactive
CCCN(CCC)S(=O)(=O)c1ccc(C(=O)O)cc1,outcome,[3],inactive
same,outcome,[4],inactive
same,Potency,[1],inactive
same,outcome,[2],inactive
C[C@H]1[C@H]2CC[C@H]3[C@@H]4CC=C5C[C@@H](N(C)C)CC[C@]5(C)[C@H]4CC[C@]23CN1C,Potency,[1],inactive
COc1ccc(C(=O)c2ccccc2)c(O)c1,outcome,[3],inactive
same,outcome,[4],inactive
same,Potency,[1],inactive
same,outcome,[2],inactive
CCN(CC)CCOc1ccc2c(c1)C(=O)c1cc(OCCN(CC)CC)ccc1-2,Potency,[1],inactive
same,outcome,[2],inactive
O=C(O)c1ccc(S(=O)(=O)N(Cl)Cl)cc1,outcome,[3],inactive
same,outcome,[4],inactive
same,Potency,[1],inactive
same,outcome,[2],inactive
COc1cc([C@H]2Oc3cc([C@H]4Oc5cc(O)cc(O)c5C(=O)[C@@H]4O)ccc3O[C@@H]2CO)ccc1O,outcome,[4],inactive
CN(C)CCOC(c1ccc(Cl)cc1)c1ccccn1 (stereo unspecified),Potency,[1],inactive
same,outcome,[2],inactive
NC(N)=NCc1cccc(I)c1,outcome,[6],inactive
same,outcome,[10],inactive
O=C(CCCN1CC=C(n2c(=O)[nH]c3ccccc32)CC1)c1ccc(F)cc1,Potency,[5],inactive
same,outcome,[7],inactive
same,Potency,[9],3.16 µM (active)
same,outcome,[2],inactive
O=C1C(=O)c2ccccc2C(O)=C1C1CCC(c2ccc(Cl)cc2)CC1 (stereo unspecified),Potency,[5],2 µM (active)
same,Potency,[1],inactive
same,outcome,[2],inactive
NC(=O)c1ccccc1O,outcome,[3],inactive
same,outcome,[4],inactive
same,Potency,[1],inactive
same,outcome,[2],inactive
O=C(O)P(=O)(O)O,Potency,[1],inactive
same,outcome,[2],inactive
CCN(CC)CCNc1ccc(CO)c2sc3ccccc3c(=O)c12,outcome,[7],inactive
same,Potency,[9],5.01 µM (active)
same,outcome,[2],inactive
Cc1ccccc1OCC(O)CO (stereo unspecified),outcome,[2],inactive
CCN1CCCC(OC(=O)C(c2ccccc2)c2ccccc2)C1 (stereo unspecified),outcome,[2],inactive
